# Where a name gives a salt, the structure may show the parent alone.
# System: U-2932
# Assay: growth inhibition by drug plus 177Lu-lilotomab satetraxetan (1 - RLU/untreated control) (fraction); higher = stronger inhibition
# Settings: 10 nM; time (day): 5; 177Lu-lilotomab satetraxetan 1 ug/ml
# How it was run: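 RIVA or U-2932 cells, untreated or pretreated 18 h with a radiolabelled anti-CD37 antibody conjugate (~600 MBq/mg; 0.5 µg/ml RIVA, 1 µg/ml U-2932), were washed and seeded at 3,000 cells/well on plates pre-printed with the Selleck Cambridge Cancer Compound library. Doses were 10/100 nM (RIVA) or 10/1,000 nM (U-2932). RealTime-Glo luminescence was read daily from day 3 after 1 h at 37°C. Growth inhibition is 1 − RLU/mean of 48 untreated no-drug wells per plate.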
row,Compound,growth inhibition by drug plus 177Lu-lilotomab satetraxetan
1,Nc1nc2[nH]cc(CCc3ccc(C(=O)N[C@@H](CCC(=O)O)C(=O)O)cc3)c2c(=O)[nH]1 [Pemetrexed],0.000411
2,COc1cc2nccc(Oc3ccc(NC(=O)Nc4cc(C)on4)c(Cl)c3)c2cc1OC [Tivozanib (AV-951)],0.127
3,CCC(=O)N1CCN(c2ccc(-n3c(=O)ccc4cnc5ccc(-c6cnc7ccccc7c6)cc5c43)cc2C(F)(F)F)CC1 [Torin 1],0.208
4,COc1cccc2c1C(=O)c1c(O)c3c(c(O)c1C2=O)C[C@@](O)(C(=O)CO)C[C@@H]3O[C@H]1C[C@H](N)[C@@H](O)[C@H](C)O1 [Epirubicin Hydrochloride],0.39
5,Clc1ccc(Nc2nnc(Cc3ccncc3)c3ccccc23)cc1 [Vatalanib dihydrochloride (PTK787)],0.0124
6,COc1cc2nccc(Oc3ccc(NC(=O)C4(C(=O)Nc5ccc(F)cc5)CC4)cc3)c2cc1OC [XL-184 free base (Cabozantinib)],0.153
7,C[C@@H](O[C@H]1OCCN(Cc2n[nH]c(=O)[nH]2)[C@H]1c1ccc(F)cc1)c1cc(C(F)(F)F)cc(C(F)(F)F)c1 [Aprepitant (MK-0869)],-0.143
8,COc1cc2c(cc1O)CC[C@@H]1[C@@H]2CC[C@]2(C)[C@@H](O)CC[C@@H]12 [2-Methoxyestradiol],0.00475
9,CNCc1ccc(-c2[nH]c3cc(F)cc4c3c2CCNC4=O)cc1,0.0882
10,CC[C@@]1(O)C(=O)OCc2c1cc1n(c2=O)Cc2cc3c(CN(C)C)c(O)ccc3nc2-1 [Topotecan HCl],0.604
11,Nc1cc(C(F)(F)F)c(-c2cc(N3CCOCC3)nc(N3CCOCC3)n2)cn1,-0.0958
12,CC(C)(C)c1ccc(S(=O)(=O)/C=C/C#N)cc1,0.0584
13,C[C@]1(c2nc3c(C(N)=O)cccc3[nH]2)CCCN1 [ABT-888 (Veliparib)],0.0158
14,Cc1ccc(NC(=O)c2ccc(CN3CC[C@H](N(C)C)C3)c(C(F)(F)F)c2)cc1Nc1nccc(-c2cncnc2)n1 [Bafetinib (INNO-406)],0.138
15,C[C@]12CC[C@@H]3c4ccc(O)cc4CC[C@H]3[C@@H]1CCC2=O [Estrone],0.127
16,O=C(c1ccc(OCCN2CCCCC2)cc1)c1c(-c2ccc(O)cc2)sc2cc(O)ccc12 [Evista (Raloxifene Hydrochloride)],0.0239
17,CCN(CC)CCNC(=O)c1c(C)[nH]c(/C=C2\C(=O)Nc3ccc(F)cc32)c1C [Sunitinib Malate (Sutent)],-0.026
18,CCOc1ccc(Nc2nc(-c3c(C)nc4ccccn34)cs2)cc1,0.267
19,C=CC(=O)N1CCC[C@@H](n2nc(-c3ccc(Oc4ccccc4)cc3)c3c(N)ncnc32)C1,0.568

row,Compound,growth inhibition by drug plus 177Lu-lilotomab satetraxetan
1,CS(=O)(=O)c1cccc(CNc2nc(Nc3ccc4c(c3)CCC(=O)N4)ncc2C(F)(F)F)c1,0.101
2,CC(NC(=O)c1ccccc1/N=C/c1c(O)ccc2ccccc12)c1ccccc1 (stereo not drawn) [Sirtinol],0.116
3,CN(Cc1cnc2nc(N)nc(N)c2n1)c1ccc(C(=O)N[C@@H](CCC(=O)O)C(=O)O)cc1 [Abitrexate (Methotrexate)],-0.0233
4,OCCn1cc(-c2cnc3nnn(Cc4ccc5ncccc5c4)c3n2)cn1,0.0857
5,COc1cc(Nc2ncc(F)c(Nc3ccc4c(n3)NC(=O)C(C)(C)O4)n2)cc(OC)c1OC [R406(free base)],0.0816
6,COc1cccc2c1C(=O)c1c(O)c3c(c(O)c1C2=O)C[C@@](O)(C(=O)CO)C[C@@H]3O[C@H]1C[C@H](N)[C@H](O)[C@H](C)O1 [Doxorubicin (Adriamycin)],0.589
7,CN(NC(=O)CC(=O)NN(C)C(=S)c1ccccc1)C(=S)c1ccccc1 [Elesclomol],0.914
8,"CN(C)CCOc1ccc(/C(=C(/CCCl)c2ccccc2)c2ccccc2)cc1 [Toremifene Citrate (Fareston, Acapodene)]",0.204
9,CN1CCN(CCOc2cc(OC3CCOCC3)c3c(Nc4c(Cl)ccc5c4OCO5)ncnc3c2)CC1 [Saracatinib (AZD0530)],0.0506
10,CC(C)C[C@H](NC(=O)[C@H](Cc1ccccc1)NC(=O)c1cnccn1)B(O)O [Bortezomib (Velcade)],0.976
11,Cn1cncc1[C@@](N)(c1ccc(Cl)cc1)c1ccc2c(c1)c(-c1cccc(Cl)c1)cc(=O)n2C [Tipifarnib (Zarnestra)],0.106
12,COC(=O)c1ccc2c(C(=Nc3ccc(N(C)C(=O)CN4CCN(C)CC4)cc3)c3ccccc3)c(O)[nH]c2c1 [BIBF1120 (Vargatef)],-0.00235
13,CC[C@@H]1/C=C(\C)C[C@H](C)C[C@H](OC)[C@H]2O[C@@](O)(C(=O)C(=O)N3CCCC[C@H]3C(=O)O[C@H](/C(C)=C/[C@@H]3CC[C@H](Cl)[C@H](OC)C3)[C@H](C)[C@@H](O)CC1=O)[C@H](C)C[C@@H]2OC [Pimecrolimus],0.304
14,CN(C)CCOc1ccc(-c2nc(-c3ccncc3)c(-c3ccc4c(c3)CC/C4=N\O)[nH]2)cc1,0.0668
15,COc1ccc(CCN2CCN(CCCc3ccccc3)CC2)cc1OC,0.0479
16,CNC(=O)c1cc(Oc2ccc(NC(=O)Nc3cc(C(C)(C)C)nn3-c3ccc4ncccc4c3)c(F)c2)ccn1 [DCC-2036 (Rebastinib)],0.117
17,CCC(C)(C)C(=O)O[C@H]1C[C@@H](C)C=C2C=C[C@H](C)[C@H](CC[C@@H]3C[C@@H](O)CC(=O)O3)[C@H]21 [Simvastatin (Zocor)],-0.00846
18,CCc1ccc(CCOc2ccc(CC3SC(=O)NC3=O)cc2)nc1 (stereo not drawn) [Pioglitazone (Actos)],0.0193
19,O=C(O)C(Cc1c[nH]c2ccccc12)N1C(=O)c2ccccc2C1=O (stereo not drawn),-0.032

# Reference: the supplement of paper PMC6897291
